Assay [1] in a line: qHTS assay for small molecules that induce genotoxicity in human embryonic kidney cells expressing luciferase-tagged ATAD5 (AID 651632). Note: nearly all actives have a fitted effect of over 15% in size. Note: potency is the fitted concentration of half-maximal effect. The following applies: HEK293T ATAD5-luciferase induction, 16 h; series mostly up to 83.3 µM. Summed up: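 Cells were seeded at 2,000 per well, dosed with compound, and incubated 16 hr at 37C in 5% CO2. Luciferase activity was then quantified after a 30 min room-temperature incubation with Amplite.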

Assay [2] can be described thus: qHTS assay for small molecule agonists of the p53 signaling pathway - cell viability (AID 651633; calls by dose curve; note: nearly all actives have a fitted effect of over 30% in size; note: potency is the fitted concentration of half-maximal effect). The following applies: p53RE-bla HCT-116 viability, ATP luminescence, 16 h; series mostly up to 83.3 µM. The procedure, abridged:
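Viability counter-read: CellTiter-Glo luminescence (30 min, room temperature) in the same p53RE-bla plates. These plates had been exposed to compounds for 16 h at 37 C.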

The nature of assay [3]: qHTS assay for small molecules that induce genotoxicity in human embryonic kidney cells expressing luciferase-tagged ATAD5 - cell viability (AID 651634; calls by dose curve; note: nearly all actives have a fitted effect of over 25% in size). Conditions: HEK293T ATAD5-luc cells viability, CellTiter-Fluor, 15.5 h; series mostly up to 83.3 µM. The procedure, abridged: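 Cells (HEK293T, luciferase-tagged ATAD5) are seeded at 2,000 per well, dosed with compound or DMSO vehicle, and incubated 15.5 hr at 37C and 5% CO2. CellTiter-Fluor is added for 30 min before fluorescence is measured.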

Assay [4] can be described thus: qHTS assay for small molecule disruptors of the mitochondrial membrane potential - cell viability (AID 720634; calls by dose curve; note: nearly all actives have a fitted effect of over 20% in size; note: potency is the fitted concentration of half-maximal effect). Conditions: HepG2 viability, ATP luminescence (CellTiter-Glo), 1 h; series mostly up to 83.2 µM. The procedure, abridged: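 Cytotoxicity was measured by ATP quantitation in HepG2 wells that had first been treated with compound for 1 hr and stained with m-MPI dye; CellTiter-Glo incubation was 30 min at room temperature.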

Assay [5] can be described thus: qHTS assay for small molecule disruptors of the mitochondrial membrane potential (AID 720635). Note: potency is the fitted concentration of half-maximal effect. Conditions: HepG2 mitochondrial membrane potential, Mito-MPS dye ratio; series mostly up to 83.2 µM. The procedure, abridged: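 Mitochondrial membrane potential tracked with Mito-MPS dye, red aggregates (ex 540/em 590 nm) against green monomers (ex 490/em 535 nm). Compound treatment 1 hr at 37C, dye 30 min in HepG2.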

Assay [6] in a line: qHTS assay to test for compound auto fluorescence at 590 nm (red) in HepG2 cells (AID 720674). Conditions: HepG2 autofluorescence, red 540/590 nm, 1 h; series mostly up to 91.3 µM. The procedure, abridged:
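Red autofluorescence (Ex/Em 540/590 nm, Rose Bengal sodium equivalents) was measured in HepG2 cells, 2,000 per well in MEM plus 10% FBS, plated overnight at 37 C. Readings were taken 1 hr after adding 23 nL compound or DMSO, at 37 C and 5% CO2.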

The nature of assay [7]: qHTS assay to test for compound auto fluorescence at 535 nm (green) in HepG2 cells (AID 720675). The following applies: green autofluorescence 485/535 nm, 1 h; series mostly up to 91.3 µM.
The nature of assay [8]: qHTS assay to test for compound auto fluorescence at 460 nm (blue) in HEK293 cells (AID 720678). Conditions: blue autofluorescence 405/460 nm; series mostly up to 91.3 µM. The procedure, abridged:
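Blue-channel (Ex/Em 405/460 nm) intensity measured in HEK293 cultures after overnight compound exposure at 37C; signal expressed relative to triamterene. Cells plated 2,000 per well in 10% dialyzed FBS medium and allowed 4-5 hr to attach.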

A short description of assay [9]: qHTS assay to test for compound auto fluorescence at 590 nm (red) in HEK293 cells (AID 720679). Conditions: red autofluorescence 540/590 nm; series mostly up to 91.3 µM. Summed up:
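Red-channel autofluorescence (Ex/Em 540/590 nm; Rose Bengal sodium reference) was measured after overnight 37C, 5% CO2 exposure of attached HEK293 cells, 2,000 per well in medium with 10% dialyzed FBS.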

Assay [10] in a line: qHTS assay for small molecule agonists of the p53 signaling pathway (AID 651631; calls by dose curve; note: nearly all actives have a fitted effect of over 15% in size). The following applies: HCT-116 p53RE-bla reporter, beta-lactamase FRET ratio, 16 h; series mostly up to 73.3 µM. The procedure, abridged:
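Stably transfected HCT-116 cells (beta-lactamase behind p53 response elements) get compounds after a 5 h settling period; 16 h later at 37 °C, FRET substrate is loaded and fluorescence read after 2 h.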

Molecules are shown by their SMILES. Records with an inconclusive call do not appear. Activity calls are given as the source filed them. Unless noted, calls come from the whole dose curve; as a rule, active = well fitted curve in the direction sought with a large enough effect in the repeat runs; inconclusive = weak or mixed curves; inactive = no such curve, though single readings can be large; an effect the other way counts as inactive or inconclusive.

As for `CCN(CC)C(C)C(=O)c1ccccc1` (stereo not given), the Potency entry in assay [1], in assay [2], in [3], in assay [4] and in assay [5] was “inactive” throughout. Further, the compound was called inactive in assay [6], in [7], in assay [8] and in assay [9].
On to `N#CC(CCc1ccc(Cl)cc1)(Cn1cncn1)c1ccccc1` (stereo not given), for which the Potency result in [1] and in assay [4] was “inactive” each time. Moreover, the Potency in [2] is 6.86 µM (active); in [5], 48.6 µM (active). Further, the compound was called inactive in assay [7] and in assay [8].
Turning to `COc1cc(OC)nc(NC(=O)NS(=O)(=O)c2ncccc2OCC(F)(F)F)n1`, the Potency result in assay [1], in assay [2], in [3], in assay [4] and in [5] was “inactive” throughout. Further, the outcome in assay [7] and in assay [8] was inactive.
On to `CCN(CC)CCOC(=O)C(C)(c1ccccc1)c1ccccc1`, for which the Potency result in assay [1], in assay [2], in assay [3] and in [4] was “inactive” in each case. The call in assay [6] and in [9] was inactive.
`COP(=S)(OC)Oc1c(Cl)cc(C)cc1Cl`: the Potency result in [1], in assay [2] and in assay [4] was “inactive” in each case. Moreover, the Potency in assay [5] is 24.3 µM (active). Besides, the call in assay [6], in assay [7] and in assay [8] was inactive.
On to `COC(=O)c1ccccc1S(=O)(=O)NC(=O)N(C)c1nc(C)nc(OC)n1`, for which the Potency result in assay [1], in [2], in assay [3] and in [4] was “inactive” throughout. Also, the compound was called inactive in assay [7], in assay [8] and in assay [9].
Consider `CCOP(=S)(OCC)SCSc1ccc(Cl)cc1`, for which the Potency entry in assay [1], in [2], in assay [3], in [4] and in assay [5] was “inactive” each time. For the same compound, the outcome in assay [6], in assay [8] and in [9] was inactive.
For the compound `c1coc(-c2nc3ccccc3[nH]2)c1`, in [10], the Potency entry is “inactive”. Moreover, the call in [6], in assay [7], in [8] and in assay [9] was inactive.
Turning to `Nc1n[nH]c(N)n1`, the Potency result in [1], in assay [2], in assay [3] and in assay [4] was “inactive” throughout. Besides, the call in assay [6], in [8] and in assay [9] was inactive.
As for `CC(C)CC#N`, the Potency result in [1], in [2], in [3], in assay [4] and in [5] was “inactive” in each case. Also, the outcome in assay [6], in [7] and in assay [8] was inactive.
For the compound `O=C1CN=C(c2ccccc2)c2cc([N+](=O)[O-])ccc2N1`, the Potency result in assay [1], in assay [2], in assay [3], in assay [4] and in assay [5] was “inactive” in each case. The call in assay [6], in assay [7] and in assay [8] was inactive.
With `CC1(C(=O)Nc2ccc(O)c(Cl)c2Cl)CCCCC1`, the Potency entry in assay [1], in [2] and in assay [3] was “inactive” each time. Besides, in assay [5], the Potency was 7.7 µM (active). In addition, the compound was called inactive in assay [7], in assay [8] and in assay [9].
On to `Oc1c(Cl)cccc1Cl`, for which the Potency entry in assay [1], in assay [2], in assay [3], in [4] and in assay [5] was “inactive” in each case. The result in assay [6], in [7] and in assay [8] was inactive.
Take `Cc1ncsc1CCCl`: the Potency entry in assay [1], in [2], in [3] and in assay [4] was “inactive” in each case. The outcome in [6], in [7] and in [8] was inactive.
As for `N#CC(O)c1ccccc1` (stereo not given), the Potency entry in [1], in [2], in [3], in assay [4] and in assay [5] was “inactive” throughout. The compound was called inactive in [6], in [7], in assay [8] and in assay [9].
For the compound `Cc1ccccc1CO[C@@H]1C[C@@]2(C(C)C)CC[C@]1(C)O2`, the Potency result in [1], in assay [2] and in assay [3] was “inactive” throughout. Besides, the outcome in [6], in [7], in [8] and in assay [9] was inactive.
For the compound `C[N+](C)=CCl`, the Potency entry in assay [1], in [2], in assay [3] and in [4] was “inactive” throughout. Moreover, the compound was called inactive in [6], in assay [7], in [8] and in [9].
On to `COC(=O)C(C)Oc1ccc(Oc2ccc(Cl)cc2Cl)cc1` (stereo not given), for which the Potency entry in [1], in assay [2], in assay [3] and in assay [4] was “inactive” throughout. Besides, the compound was classed as inactive in [6], in assay [7], in assay [8] and in assay [9].
For `Cc1ncc2n1-c1ccc(Cl)cc1C(c1ccccc1F)=NC2`, in [1], the Potency is 26.6 µM (active). Besides, the Potency entry in [2], in [3] and in [4] was “inactive” throughout. The compound was classed as inactive in assay [6], in assay [7] and in [8].
With `O=C(Nc1ccccc1)N(Cc1ccc(Cl)cc1)C1CCCC1`, the Potency result in assay [1] and in assay [2] was “inactive” throughout. The Potency in assay [4] was 61.1 µM (active); in assay [5], 15.4 µM (active). In addition, the compound was called inactive in [6], in [7], in assay [8] and in [9].
In the case of `CC1(C)C(=O)NC(=O)NC1=O`, the Potency result in [1], in assay [2], in assay [3], in assay [4] and in assay [5] was “inactive” each time. Besides, the call in assay [7], in assay [8] and in assay [9] was inactive.

Source of the values: PubChem BioAssay (Tox21).
